Mdm2 MdmX PPI: disrupts the human Mdm2-MdmX interaction; O15151+Q00987; SaOS-2 split-luciferase Mdm2/MdmX complementation, luminescence; inhibition, % at 8 µM; 3% of 330,000 active; AID 485346;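 active = inhibition of at least 50% at 8 µM in the primary screen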
Target sequence (O15151 whole entry, looked up): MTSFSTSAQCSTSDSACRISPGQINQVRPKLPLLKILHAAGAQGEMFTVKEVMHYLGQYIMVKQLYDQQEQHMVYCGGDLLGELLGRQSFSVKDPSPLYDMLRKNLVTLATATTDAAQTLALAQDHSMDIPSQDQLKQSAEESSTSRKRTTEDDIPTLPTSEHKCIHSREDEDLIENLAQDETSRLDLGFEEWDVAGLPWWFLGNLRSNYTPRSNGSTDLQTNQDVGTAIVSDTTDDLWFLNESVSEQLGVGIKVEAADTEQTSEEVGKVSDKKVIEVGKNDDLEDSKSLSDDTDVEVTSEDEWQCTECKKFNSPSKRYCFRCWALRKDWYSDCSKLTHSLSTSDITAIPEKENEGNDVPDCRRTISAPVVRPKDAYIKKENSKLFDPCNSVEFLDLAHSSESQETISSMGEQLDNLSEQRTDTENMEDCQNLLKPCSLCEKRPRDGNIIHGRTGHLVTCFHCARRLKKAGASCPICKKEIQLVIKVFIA
Target sequence (Q00987 whole entry, looked up): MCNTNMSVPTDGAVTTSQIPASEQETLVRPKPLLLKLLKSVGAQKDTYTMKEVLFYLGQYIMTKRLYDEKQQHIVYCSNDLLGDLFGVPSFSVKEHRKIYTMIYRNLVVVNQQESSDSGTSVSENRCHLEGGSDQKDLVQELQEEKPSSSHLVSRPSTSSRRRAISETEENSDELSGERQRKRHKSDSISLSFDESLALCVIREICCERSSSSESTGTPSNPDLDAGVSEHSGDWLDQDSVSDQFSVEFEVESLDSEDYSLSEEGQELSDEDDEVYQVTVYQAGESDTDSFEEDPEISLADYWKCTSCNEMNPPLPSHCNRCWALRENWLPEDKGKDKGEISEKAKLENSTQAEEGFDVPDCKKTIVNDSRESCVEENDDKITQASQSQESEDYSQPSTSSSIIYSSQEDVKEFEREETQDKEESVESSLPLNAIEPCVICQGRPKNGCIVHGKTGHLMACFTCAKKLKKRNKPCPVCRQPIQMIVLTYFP
Beta apoptosis: beta cell apoptosis inhibition; INS-1E cytokine-induced death, ATP luminescence, 48 h; percent of positive-control rescue, neutral wells zero; protection from apoptosis, % (concentration not given with the values); 0.8% of 300,000 active; AID 435005;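 active = Every replicate reaches about 75%, or at least half do and their mean reaches it too, limit read from the data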;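 also: 0% = cytokine-treated negative control wells and 100% = positive control rescue; higher means more ATP so stronger rescue from cytokine killing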
697 NFkB inh: lowers PMA/ionomycin-induced NF-kB signal in 697 B cells; 0.33% of 330,000 active; inhibition, % at 4 µM; 697 B-cell NF-kB luciferase reporter, 16 h; AID 435022; in the data active = inhibition above about 35%
Jurkat NFkB inh: inhibitors of the PMA/ionomycin-induced NF-kB reporter in Jurkat cells. PMA/ionomycin-induced NF-kB luciferase reporter, luminescence. AID 435003. 0.53% of 330,000 active. inhibition, % at 4 µM; in the data active = inhibition above about 50%
Gli-Sufu antag: blocks Gli-Sufu signaling in a luciferase reporter. Sufu-KO-LIGHT fibroblasts, Gli luciferase reporter luminescence. inhibition, % at 5 µM. 0.74% of 340,000 active;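 active = inhibition above about 55%, limit read from the data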;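 also: 0% = DMSO-treated cells and 100% = wells with medium but no cells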
Gli antag conf: Gli-SUFU antagonism confirmation, single concentration | shares compounds with Gli-Sufu antag | Sufu-KO-LIGHT cells, Gli luciferase reporter, luminescence | inhibition, % at 5 µM | 40% of 2,500 active;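 active = mean inhibition at 5 µM reaching about 45%, limit read from the data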;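 also: plate controls were DMSO-treated cells for no effect and wells lacking cells for full effect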
SufuKO cytotox: cytotoxicity counter-screen for Gli-SUFU antagonists; Sufu-KO-LIGHT cells cytotoxicity, ATP luminescence; shares compounds with Gli-Sufu antag; cytotoxicity, % at 5 µM; 32% of 2,500 active;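 active = mean cytotoxicity at 5 µM above about 25%, limit read from the data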;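 also: cells exposed to compound overnight for roughly 16 to 18 hours; plate controls were DMSO wells with cells for no effect and medium without cells for full effect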
Wnt3a counter: Wnt3a reporter inhibition counter-screen; shares compounds with Gli-Sufu antag; Wnt-LIGHT cells, Wnt3a-driven luciferase reporter, luminescence; inhibition, % at 6.25 µM; 20% of 2,500 active; AID 651995;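 active = mean inhibition above about 25%, limit read from the data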
* marks the source's active call; other numbers are inactive results; nt = no result given. Only some compounds are listed: those with a hit (about 4% of all), similar ones and a draw of the others.

SMILES	Mdm2 MdmX PPI	Beta apoptosis	697 NFkB inh	Jurkat NFkB inh	Gli-Sufu antag	Gli antag conf	SufuKO cytotox	Wnt3a counter
CCC1(CC)Cc2ccccc2-c2nc(NCCCO)[nH]c(=O)c21	7	-15	2	-10	2	nt	nt	nt
COc1ccc2c(c1)c(C)cc[n+]2Cc1ccccc1	10	-3	-17	9	65*	67*	22	23
COC(=O)c1[nH]c2cc(OC)ccc2c1NC(=O)CN1CCC(C(N)=O)(N2CCCCC2)CC1	15	2	6	-8	75*	24	7	-1
COc1ccccc1-n1c(=O)c2c3c(sc2n2c(SC)nnc12)CCC3	5	0	18	4	52	15	-4	17
Cc1ccc(C(=O)Nc2ccc(N3CCN(C)CC3)cc2)cc1	-44	2	-86	-91	-27	nt	nt	nt
COc1ccc(C(=O)O)cc1S(=O)(=O)Nc1ccccc1C(=O)NCc1ccc2c(c1)OCO2	-7	3	9	-1	-1	nt	nt	nt
COc1ccccc1NC(=O)Nc1cc(F)ccc1F	-5	0	-10	-6	-7	nt	nt	nt
Cc1ccc(S(=O)(=O)N(CC(=O)NCCSc2ccccn2)c2cc(C)cc(C)c2)cc1	20	nt	-9	2	51	25	6	-8
CCC(Oc1ccccc1F)C(=O)Nc1ccc2c(c1)n(C)c(=O)n2C (centres undefined)	19	-6	-5	7	52	28	-2	7
Cc1ccc(S(=O)(=O)N2C[C@@H]3CCCC[C@@H]3[C@@H](C)[C@H]2c2cn(Cc3ccccc3)c3ncccc23)cc1	41	nt	13	nt	78*	86*	40*	33*
CC(=O)Nc1ccc(C=NNC(=O)c2ccc(NS(=O)(=O)c3cccs3)cc2)cc1	-5	-2	-7	0	-4	nt	nt	nt
Cc1ccc2c(c1)C(=O)N1[C@H]3c4cc(Br)ccc4OC[C@@H]3[C@H](c3ccccc3)[C@]1(C)C(=O)N2	49	2	23	-2	1	nt	nt	nt
CCOC(=O)N1CCN(C(=O)c2ccc3c(c2)N(Cc2cccc(Cl)c2)C(=O)c2ccccc2S3=O)CC1 (centres undefined)	17	nt	-13	12	56*	12	12	2
COc1ccc(C2C(C#N)=C(N)Oc3cc(O)ccc32)cc1OC (centres undefined)	17	9	-22	1	3	nt	nt	nt
O=C(N/N=C/c1ccc(Cl)cc1Cl)c1n[nH]c2c1CCCC2	-57	10	-127	16	-63	nt	nt	nt
CN(C)c1ccc(/C=C2\C(=N)N3N=C(CC(=O)N4CCCCC4)SC3=NC2=O)cc1	18	-5	-21	12	7	nt	nt	nt
CCOC(=O)[C@H]1[C@H]2COc3ccc(OC)cc3[C@@H]2N2C(=O)c3cc(OC)c(OC)cc3NC(=O)[C@@]12C	4	-3	-6	7	99*	18	-9	13
COCCn1c(C)cc(C(=O)CSc2ccc(NC(C)=O)cc2)c1C	35	3	-37	-29	8	nt	nt	nt
O=C(C1CCN(Cc2ccc(F)cc2)CC1)N(CCc1ccccc1)Cc1ccccc1	42	-1	5	0	58*	24	2	-49
O=C(c1ccc2c3c(cccc13)CC2)C1CCCN(Cc2ccncc2)C1 (centres undefined)	25	19	-6	24	9	nt	nt	nt
CCCCn1c(=O)[nH]c(=O)c2c1nc(CN(C)Cc1cccc(OC)c1OC)n2CCC	nt	3	nt	nt	63*	17	4	-8
O=C(NN=C1CCCCCC1)C(=O)Nc1cccc(Br)c1	-18	-8	-5	2	-31	nt	nt	nt
COc1cccc(-c2ccc(C#N)c(OC(=O)c3ccc(Cl)cc3)n2)c1	-1	-2	7	7	21	nt	nt	nt
Cc1ccc(C)c(Oc2cc(NC(=O)CCCn3nc(C)c([N+](=O)[O-])c3C)cc([N+](=O)[O-])c2)c1	15	19	1	6	50	17	12	-20
CC1=C(C(=O)OCC(C)C)C(c2cccc(F)c2)N2C(=O)C(C)SC2=N1 (centres undefined)	11	-1	-7	-11	65*	11	-3	-12
COc1ccc2cc(C(=O)NCc3ccco3)c(=Nc3ccc(C(=O)O)cc3)oc2c1	6	nt	9	-10	5	nt	nt	nt
O=C(NNC(=O)c1cc([N+](=O)[O-])ccc1Cl)c1cccnc1	1	2	6	1	54	9	21	-24
CCN(c1ccccc1)S(=O)(=O)c1ccc(Oc2ccccc2C(C)=O)nc1	8	1	-4	-6	1	nt	nt	nt

Assay outcomes (PubChem)
